The values below come from ChEMBL document CHEMBL1157539, “Thousands of chemical starting points for antimalarial lead identification” (Nature, 2010).

What all share (type): functional
The test system of assay [1] is Plasmodium falciparum. Briefly: GSK_TCMDC: Inhibition of Plasmodium falciparum 3D7 in whole red blood cells, using parasite LDH activity as an index of growth. Test compounds present at 2uM.
The subject of assay [2] is Plasmodium falciparum. Put plainly: GSK_TCMDC: Inhibition of Plasmodium falciparum Dd2 in whole red blood cells, using parasite LDH activity as an index of growth. Test compounds present at 2uM.
A further assay has as its system HepG2. Briefly: GSK_TCMDC: Percent inhibition of human HepG2 cell line. Test compounds present at 10uM.

Consider `Cn1cc(CN2CCCC(COC(c3ccc(F)cc3)c3ccc(F)cc3)C2)cn1` (configuration not stated), for which the values for the Inhibition with Plasmodium falciparum [1], in the assay on Plasmodium falciparum [2] and with HepG2 were 98%, 100% and 15%, respectively.

Turning to `CN1CCN(CCCN(Cc2csc(-c3ccc(CNCc4ccccc4)cc3)n2)C(=O)Nc2ccc3ccccc3c2)CC1.O=C(O)C(F)(F)F`, the Inhibition with Plasmodium falciparum [1] was determined as 94%; in the assay with Plasmodium falciparum [2], 63%; in the assay on HepG2 it was 12%.

As to `COc1ccc(CCNCCCCCCNCCc2ccc(-c3ccccc3)cc2)cc1OC.Cl`, the Inhibition turned out to be 99% in the assay with Plasmodium falciparum [1], 35% with Plasmodium falciparum [2] and 100% in the assay with HepG2.

Consider `Cc1nnsc1C(=O)Nc1cccc(-c2cccc(-c3nc4cc(F)ccc4[nH]3)c2)c1`, for which the results for the Inhibition in the assay on Plasmodium falciparum [1], in the assay on Plasmodium falciparum [2] and with HepG2 were 100%, 45% and 35%, respectively.

In the case of `O=C(Nc1ccccc1)N1CCOC(CCN2CCC(F)(F)CC2)(c2ccc(Cl)c(Cl)c2)C1` (configuration not stated), the results for the Inhibition with Plasmodium falciparum [1], in the assay with Plasmodium falciparum [2] and in the assay on HepG2 were 100%, 100% and 20%, respectively.

As to `CC(C)(C)C1CC(=O)CC2C(=O)N(C3CCCCC3)C(=O)C21` (configuration not stated), the Inhibition with Plasmodium falciparum [1] is 97%; in the assay with Plasmodium falciparum [2] it was 27%; with HepG2, 0%.

With `CC(C)NCc1cc(Nc2ccnc3cc(Cl)ccc23)ccc1O.Cl`, the Inhibition in the assay with Plasmodium falciparum [1] came out at 100%; in the assay on Plasmodium falciparum [2], 100%; with HepG2, 27%.

As for `Clc1ccc(-c2cc3c(NCc4ccncc4)nccc3s2)cc1`, the Inhibition worked out at 98% with Plasmodium falciparum [1], 8% in the assay with Plasmodium falciparum [2] and 26% with HepG2.

Take `CC(C)NCc1ccc(-c2cccc(NC(=O)c3ccc(C#N)cc3)c2)cc1.O=C(O)C(F)(F)F`: the Inhibition in the assay with Plasmodium falciparum [1] is given as 100%; with Plasmodium falciparum [2] it was 19%; with HepG2 it was 8%.

As for `COc1ccc(CN2CCC2=O)c(OC)c1`, the values for the Inhibition in the assay with Plasmodium falciparum [1], in the assay on Plasmodium falciparum [2] and in the assay on HepG2 were 98%, 96% and 0%, respectively.

On to `CC(NC(=O)NC1CCC(CCN2CCCc3ccccc32)CC1)c1cccc2ccccc12.O=C(O)C(F)(F)F` (configuration not stated), for which the Inhibition is reported as 90% in the assay on Plasmodium falciparum [1], 83% in the assay with Plasmodium falciparum [2] and 0% with HepG2.

Turning to `CCc1c(C)nc(-n2nc(C)cc2NC(=O)c2cccc3ccccc23)[nH]c1=O`, the Inhibition came to 98% in the assay with Plasmodium falciparum [1], 89% with Plasmodium falciparum [2] and 39% in the assay with HepG2.

As to `Cn1cncc1C(=O)NC1CCN(c2ccnc(Nc3ccc(F)cc3)n2)C1` (configuration not stated), the Inhibition with Plasmodium falciparum [1] was 97%; with Plasmodium falciparum [2], 83%; with HepG2, 2%.

Turning to `Cc1cccnc1CNc1nccc2c(C)c(C)[nH]c12.Cl`, the Inhibition in the assay on Plasmodium falciparum [1] is on record as 100%; with Plasmodium falciparum [2], 28%; with HepG2 it was 27%.

As for `N#CCCN1CCN(Cc2cccc(-c3ccc(-c4nc5ccccc5[nH]4)cc3)c2)CC1.O=C(O)C(F)(F)F`, the Inhibition was 93% in the assay on Plasmodium falciparum [1], 20% in the assay with Plasmodium falciparum [2] and 18% with HepG2.

For the molecule `COc1ccccc1CCNc1nc(C)cc(N[C@@H](Cc2ccccc2)C(=O)NCCc2ccccc2)n1.O=C(O)C(F)(F)F`, the figures for the Inhibition with Plasmodium falciparum [1], with Plasmodium falciparum [2] and with HepG2 were 100%, 89% and 16%, respectively.

With `Fc1cc(Cl)ccc1Nc1ccnc2cc(-c3ccc(CN4CCOCC4)o3)ccc12`, the results for the Inhibition with Plasmodium falciparum [1], with Plasmodium falciparum [2] and with HepG2 were 99%, 98% and 33%, respectively.

As to `O=C(Nc1ccccc1)N(Cc1cccc(-c2cccc(CNCc3ccc4c(c3)OCO4)c2)c1)C1CCN(Cc2ccccc2)CC1.O=C(O)C(F)(F)F`, the Inhibition with Plasmodium falciparum [1] is given as 100%; with Plasmodium falciparum [2] it was 84%; with HepG2, 96%.

Consider `C[C@H](NC(=O)c1cc(-c2ccc(C(C)(C)C)cc2)no1)C(=O)O.C[C@H](NC(=O)c1conc1-c1ccc(C(C)(C)C)cc1)C(=O)O`, for which the figures for the Inhibition in the assay on Plasmodium falciparum [1], in the assay on Plasmodium falciparum [2] and in the assay on HepG2 were 91%, 97% and 31%, respectively.

`CC(C)CNCc1ccc(-c2ccccc2CN(C(=O)NCCc2ccccc2)C2CCN(Cc3ccccc3)CC2)cc1.O=C(O)C(F)(F)F`: the Inhibition is reported as 98% with Plasmodium falciparum [1], 94% in the assay on Plasmodium falciparum [2] and 89% in the assay with HepG2.

`CCNc1cc(C(=O)N[C@@H](Cc2ccccc2)[C@H](O)CNCC(C)C)cc(N2CCCC2=O)c1`: the Inhibition is on record as 98% in the assay on Plasmodium falciparum [1], 97% with Plasmodium falciparum [2] and 16% with HepG2.

Regarding `Cl.N=C(N)NCCCN(Cc1ccccc1)c1ccccc1`, the results for the Inhibition with Plasmodium falciparum [1], in the assay with Plasmodium falciparum [2] and with HepG2 were 100%, 97% and 0%, respectively.

Regarding `COC(=O)c1cc(C(=O)CN(Cc2ccccc2)C(C)C)ccc1O.Cl`, the Inhibition amounted to 97% in the assay on Plasmodium falciparum [1], 0% with Plasmodium falciparum [2] and 7% in the assay on HepG2.

`COc1cc(NC(=O)/C=C/c2cc(F)cc(F)c2F)cc(OCCN2CCC(O)(c3ccccc3)CC2)c1.O=C(O)C(=O)O`: the Inhibition with Plasmodium falciparum [1] was determined as 100%; in the assay on Plasmodium falciparum [2] it was 82%; in the assay with HepG2, 54%.

With `CC(C)NCc1ccc(-c2ccc(NC(=O)c3ccc(C#N)cc3)cc2)cc1.O=C(O)C(F)(F)F`, the Inhibition in the assay on Plasmodium falciparum [1] is given as 90%; in the assay with Plasmodium falciparum [2] it was 0%; in the assay with HepG2 it was 23%.

With `C[C@@H](CC1CCCCC1)NCc1cccc(NS(=O)(=O)c2ccc(O)c(-c3ccno3)c2)c1.Cl`, the Inhibition is 88% with Plasmodium falciparum [1], 4% with Plasmodium falciparum [2] and 0% with HepG2.

On to `COc1c(OC)c(OC)c2ccccc2c1CNCCCCCCNCc1c(OC)c(OC)c(OC)c2ccccc12.Cl`, for which the Inhibition is listed as 100% with Plasmodium falciparum [1], 71% in the assay with Plasmodium falciparum [2] and 99% in the assay on HepG2.

Consider `CN(C)c1ccc(-c2ccc(C(=O)NC3CCN(Cc4ccccc4)CC3)s2)cc1.O=C(O)C(F)(F)F`, for which the Inhibition in the assay on Plasmodium falciparum [1] is reported as 92%; with Plasmodium falciparum [2], 10%; with HepG2, 20%.

Take `O=C(Nc1ccc(-c2ccccc2)cc1)Nc1cccc(Cn2ncc(N3CCCNCC3)c(Cl)c2=O)c1`: the Inhibition in the assay on Plasmodium falciparum [1] was 100%; in the assay on Plasmodium falciparum [2], 52%; in the assay on HepG2 it was 14%.
